Here are results for 10 sequences from the OligoGym collection.
Note: reference of the scale not given here.

One assay has as its target EMD. The experiment in a line: pooled miR-30 sensor sort-seq; sequence = guide strand. The conditions noted are these: shRNA.
ATCTTCTTCTCGTAAAGCCTAC yielded a sensor-assay potency score (higher = more potent) of -1.02. With TTCCCTATCCTTGCACTCCTCT, the sensor-assay potency score (higher = more potent) was -0.239. Sequence TATCCTTGCACTCCTCTTCAGA yielded a sensor-assay potency score (higher = more potent) of -0.66. TCTGGTAGAGTAAAGCGTCCTC came in with a sensor-assay potency score (higher = more potent) of 0.201.

The target of another assay is EMILIN2. The description is as above. The conditions noted are these: shRNA.
Sequence TTCCATTACATACAAACCGAAT showed a sensor-assay potency score (higher = more potent) of -1.63. The same measure, in the same setting: then TTTCTGATCAACAAGCTGCTTC, with 0.352. For the sequence TTTATTGACACTCCCTGTCTTT, the sensor-assay potency score (higher = more potent) was -0.458. Sequence TTGACCAATGTCACCATTCTTT returned a sensor-assay potency score (higher = more potent) of -0.477. Sequence AACAACTTGAACTTTGTCCTTC gave a sensor-assay potency score (higher = more potent) of 0.591. Same read-out and setting: then ATAGTCATCACACTGCTGCTGG, with 0.195.
